Assay [1] in a line: Primary qHTS for inhibitors of nuclear receptor binding SET domain protein 2 (NSD2) in an RCH-ACV wild type WT cells (2C) (AID 1645877; also: nearly all actives have a fitted effect of over 70% in size; also: potency is read from the fitted curve at half-maximal effect; as to activity change, negative = cell killing: % is scaled to controls: 0 for no effect and ±100 for the full control effect). (Quantitative high-throughput screening tests each substance at several concentrations.)
The target of assay [2] is Glutathione peroxidase 1 (Homo sapiens) (UniProt P07203). In words: Primary qHTS Assay for Inhibitors of Recombinant Selenoprotein Glutathione Peroxidase 1 (GPX1) (AID 1845191). Also: nearly all actives have a fitted effect of over 65% in size. In outline: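 GR-coupled assay: compounds preincubated 30 min at room temperature with GPX1, then reaction started with CHP; final 10 nM GPX1, 1 mM GSH, 0.5 mM CHP, 0.5 mM NADPH, 100 nM GR, 0.01% BSA, pH 7.5 Tris buffer. NADPH fluorescence (340/450 nm) read at 0 and 15 min.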

Assay [3] concerns the target Phospholipid hydroperoxide glutathione peroxidase GPX4 (Homo sapiens) (UniProt P36969). In words: Primary qHTS Assay for Inhibitors of Recombinant Selenoprotein Glutathione Peroxidase 4 (GPX4) (AID 1845192). Also: nearly all actives have a fitted effect of over 65% in size. As to activity change, negative = inhibition: % is scaled to controls: 0 for no effect and ±100 for the full control effect. In outline:
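GR-coupled assay: recombinant GPX4 preincubated 30 min with compound at room temperature; final 200 nM GPX4, 1 mM GSH, 0.5 mM cumene hydroperoxide, 0.5 mM NADPH, 100 nM GR, 0.01% BSA, pH 7.5 Tris. NADPH fluorescence (340/450 nm) read at 0 and 15 min.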

Assay [4] addresses Rap guanine nucleotide exchange factor 4 (Homo sapiens) (UniProt Q8WZA2). In words: Confirmatory qHTS for antagonist of cAMP-regulated guanine nucleotide exchange factor 4 (EPAC2) (AID 1645885). Also: nearly all actives have a fitted effect of over 25% in size. Also: potency is read from the fitted curve at half-maximal effect. As to activity change, negative = inhibition: % is scaled to controls: 0 for no effect and ±100 for the full control effect.
A short description of assay [5]: NCATS anti-infectives library activity on the primary C. elegans qHTS viability assay (AID 1745855; calls by dose curve; also: potency is read from the fitted curve at half-maximal effect). A digest of the protocol:
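Viability read-out is GFP fluorescence of PE254-GFP-FLuc C. elegans, measured by laser cytometry (488 nm) at day 0, 3 and 7. Ten L1 worms per well were incubated 7 days at 21 °C with compounds and bacterial capsules in S medium.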

In assay [6] the target is Metallo-beta-lactamase type 2 (Klebsiella pneumoniae) (UniProt C7C422). In words: qHTS to identify inhibitors of the New Delhi Metallo-beta-lactamase (NDM): assay validation screen against the NCATS LOPAC Collection (AID 1794843). Also: potency is read from the fitted curve at half-maximal effect.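 As to activity change, negative = inhibition: nitrocefin turnover by NDM-1 measured as 485 nm absorbance at plateau; % is scaled to controls: 0 for no effect and ±100 for the full control effect.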 In outline:
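NDM-1 at 2 nM final in 50 mM HEPES pH 7.0 with 1 uM ZnSO4 and 0.01% Tween20 was preincubated with library compounds in DMSO. Nitrocefin (50 uM stock) was then added, and absorbance at 485 nm was read at the kinetic plateau.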

Assay [7] deals with Catechol O-methyltransferase (Homo sapiens) (UniProt P21964). In words: Confirmatory Screen for Target Class Profiling of Small Molecule Inhibitors of Methyltransferases (AID 1745852). The settings on record: MTase-Glo luminescence, SAH detection, recombinant enzyme; measured here: COMT max response; stronger effect = lower value.
In assay [8] the target is Guanidinoacetate N-methyltransferase (Homo sapiens) (UniProt Q14353). The assay is described as above. The settings on record: MTase-Glo luminescence, SAH detection, recombinant enzyme; activity change, negative = inhibition: at 57.3 µM (top of the series) unless noted.
Assay [9] has as its target Nicotinamide N-methyltransferase (Homo sapiens) (UniProt P40261). Described as above. The settings on record: MTase-Glo luminescence, SAH detection, recombinant enzyme; measured here: NNMT max response; stronger effect = lower value.
Assay [10] addresses Phenylethanolamine N-methyltransferase (Homo sapiens) (UniProt P11086). The description is as above. The note with it: MTase-Glo luminescence, SAH detection, recombinant enzyme; measured here: PNMT max response; stronger effect = lower value.
Assay [11] deals with Nuclear receptor subfamily 1 group I member 3 (Homo sapiens) (UniProt Q14994). In words: Primary qHTS for antagonist of constitutive androstane receptor (CAR) against the NCATS DSHEA and TCM libraries (AID 1794836).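 Also: HepG2 cells stably expressing hCAR with CYP2B6 luciferase reporter stimulated by CITCO.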 In outline:
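HepG2-CYP2B6-hCAR cells, attached 5 h, given compounds plus CITCO agonist […], incubated 24 h at 37 C. Luciferase luminescence read, multiplexed with CellTiter-Fluor viability (Ex/Em 405/540 nm).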

Assay [12] can be described thus: Viability counterscreen for antagonist of constitutive androstane receptor (CAR) against the NCATS DSHEA and TCM libraries (AID 1794837).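 Also: compound exposure lasted 24 h before viability reading; 0% is about no effect.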 A digest of the protocol:
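Viability was measured by CellTiter-Fluor fluorescence (405/540 nm, 1 hr) in HepG2-CYP2B6-hCAR cells. Cells were co-treated 24 hr with 48 uM CITCO (final), antagonist mode, and test substances.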

The nature of assay [13]: Viability counterscreen for agonist of constitutive androstane receptor (CAR) against the NCATS DSHEA and TCM libraries (AID 1794838). Also: 0% is about no effect. A digest of the protocol: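 Cell viability, from CellTiter-Fluor fluorescence (405/540 nm), was scored after a 24 h, 37C exposure of HepG2 cells carrying CYP2B6 reporter and hCAR to test substances in presence of 0.75 uM PK11195.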
(The purpose of a counterscreen is to sort out artefacts and off-target activity.)

Assay [14] addresses Nuclear receptor subfamily 1 group I member 3 (Homo sapiens) (UniProt Q14994). In words: Primary qHTS for agonist of constitutive androstane receptor (CAR) against the NCATS DSHEA and TCM libraries (AID 1794839).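 Also: HepG2 cells expressing human CAR with a CYP2B6 reporter plus PK11195 antagonist; luciferase reporter luminescence read with ONE-Glo; 0% is about no effect.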 A digest of the protocol: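 Agonist mode in presence of hCAR antagonist PK11195 (0.75 µM final): test substances, 24 h, 37 °C, on HepG2-CYP2B6-hCAR cells. Same-well readouts: fluorescence viability, then ONE-Glo luminescence; CITCO as reference agonist.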

A short description of assay [15]: HepG2 viability counterscreen (readout 2: ATP content) against the NCATS DSHEA and TCM libraries (AID 1794840).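 Also: HepG2 cells exposed to substances for about 24 h; 0% is about no effect.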 A digest of the protocol:
(§1)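 Readout 1: cellular protease activity, GF-AFC substrate (25 uM final, 30 min, fluorescence 380/510 nm). Readout 2: ATP content by CellTiter-Glo luminescence after 30 min at RT. Both follow ~24 h exposure of HepG2 cells (1,000/well) to substances.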

Assay [16] can be described thus: HepG2 viability counterscreen (readout 1: protease activity) against the NCATS DSHEA and TCM libraries (AID 1794841).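 Also: cells exposed to compounds for about 24 h before the protease read; 0% is about no effect.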 In outline:
as §1

Several values for one entry are separate records, joined by “and”; a condition that tells them apart may be missing. Equal entries are not always repeated. Inconclusive results are not listed. Activity calls are given as the source filed them. Unless noted, calls follow the shape of the dose curve; as a rule, active = well fitted curve in the direction sought with a large enough effect; inconclusive = small, poorly fitted or top-dose-only effect, or another doubt; inactive = no such curve, though single readings can be large; an effect the other way counts as inactive or inconclusive.

Phospholipid hydroperoxide glutathione peroxidase GPX4 (Homo sapiens), sequence (P36969 whole entry, looked up): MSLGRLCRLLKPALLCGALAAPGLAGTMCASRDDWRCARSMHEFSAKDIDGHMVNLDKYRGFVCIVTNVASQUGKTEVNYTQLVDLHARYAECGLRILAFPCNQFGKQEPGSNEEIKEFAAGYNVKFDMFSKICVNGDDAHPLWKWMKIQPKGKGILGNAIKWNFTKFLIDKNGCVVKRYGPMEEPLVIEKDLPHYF
Metallo-beta-lactamase type 2 (Klebsiella pneumoniae), sequence (C7C422 whole entry, looked up): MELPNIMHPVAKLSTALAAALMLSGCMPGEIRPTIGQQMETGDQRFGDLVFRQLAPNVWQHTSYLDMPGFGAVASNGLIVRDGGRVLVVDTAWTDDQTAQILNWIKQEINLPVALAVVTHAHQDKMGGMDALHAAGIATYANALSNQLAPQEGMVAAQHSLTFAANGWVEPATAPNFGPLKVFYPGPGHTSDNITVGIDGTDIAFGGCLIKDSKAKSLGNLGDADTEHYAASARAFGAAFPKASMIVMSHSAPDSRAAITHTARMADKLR
Glutathione peroxidase 1 (Homo sapiens), sequence (P07203 whole entry, looked up): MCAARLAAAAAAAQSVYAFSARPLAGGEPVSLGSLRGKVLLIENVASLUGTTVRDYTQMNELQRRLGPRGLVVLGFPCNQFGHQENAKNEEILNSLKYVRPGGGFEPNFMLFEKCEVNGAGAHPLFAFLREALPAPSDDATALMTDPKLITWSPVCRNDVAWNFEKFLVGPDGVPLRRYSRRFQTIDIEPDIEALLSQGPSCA
Nuclear receptor subfamily 1 group I member 3 (Homo sapiens), sequence (Q14994 whole entry, looked up): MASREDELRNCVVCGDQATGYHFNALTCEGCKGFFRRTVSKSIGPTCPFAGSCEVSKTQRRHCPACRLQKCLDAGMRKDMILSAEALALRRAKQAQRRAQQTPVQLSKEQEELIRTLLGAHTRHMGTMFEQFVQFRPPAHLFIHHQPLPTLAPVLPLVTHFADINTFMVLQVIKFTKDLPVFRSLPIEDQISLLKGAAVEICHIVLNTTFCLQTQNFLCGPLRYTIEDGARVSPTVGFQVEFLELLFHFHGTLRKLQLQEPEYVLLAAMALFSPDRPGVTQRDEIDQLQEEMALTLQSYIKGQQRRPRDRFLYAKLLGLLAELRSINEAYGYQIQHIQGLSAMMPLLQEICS
Rap guanine nucleotide exchange factor 4 (Homo sapiens), sequence (Q8WZA2 whole entry, looked up): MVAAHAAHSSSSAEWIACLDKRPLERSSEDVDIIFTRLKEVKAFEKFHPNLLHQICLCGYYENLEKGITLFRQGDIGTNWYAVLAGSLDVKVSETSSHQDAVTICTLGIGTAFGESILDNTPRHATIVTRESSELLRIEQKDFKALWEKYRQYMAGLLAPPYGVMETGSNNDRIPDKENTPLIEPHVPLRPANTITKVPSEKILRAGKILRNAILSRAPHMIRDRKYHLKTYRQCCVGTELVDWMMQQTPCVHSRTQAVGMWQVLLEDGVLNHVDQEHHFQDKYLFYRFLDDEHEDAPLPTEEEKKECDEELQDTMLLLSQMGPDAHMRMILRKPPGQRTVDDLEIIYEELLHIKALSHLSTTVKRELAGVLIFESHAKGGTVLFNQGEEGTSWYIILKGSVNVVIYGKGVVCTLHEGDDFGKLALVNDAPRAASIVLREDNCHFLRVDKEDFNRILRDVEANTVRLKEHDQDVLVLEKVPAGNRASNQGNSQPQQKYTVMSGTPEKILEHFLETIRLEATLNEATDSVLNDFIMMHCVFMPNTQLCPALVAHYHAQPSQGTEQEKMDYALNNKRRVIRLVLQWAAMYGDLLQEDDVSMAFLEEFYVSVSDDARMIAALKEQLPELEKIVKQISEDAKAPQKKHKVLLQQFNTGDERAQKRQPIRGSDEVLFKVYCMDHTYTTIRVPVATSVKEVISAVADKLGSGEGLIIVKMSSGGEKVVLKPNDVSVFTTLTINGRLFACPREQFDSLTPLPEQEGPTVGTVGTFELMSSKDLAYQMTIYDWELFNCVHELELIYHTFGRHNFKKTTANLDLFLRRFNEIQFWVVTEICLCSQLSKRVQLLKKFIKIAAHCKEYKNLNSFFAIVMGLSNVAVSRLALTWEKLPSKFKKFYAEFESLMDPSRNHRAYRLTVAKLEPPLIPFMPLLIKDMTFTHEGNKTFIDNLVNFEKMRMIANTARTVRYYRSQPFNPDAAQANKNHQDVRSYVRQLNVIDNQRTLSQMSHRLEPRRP
Catechol O-methyltransferase (Homo sapiens), sequence (P21964 whole entry, looked up): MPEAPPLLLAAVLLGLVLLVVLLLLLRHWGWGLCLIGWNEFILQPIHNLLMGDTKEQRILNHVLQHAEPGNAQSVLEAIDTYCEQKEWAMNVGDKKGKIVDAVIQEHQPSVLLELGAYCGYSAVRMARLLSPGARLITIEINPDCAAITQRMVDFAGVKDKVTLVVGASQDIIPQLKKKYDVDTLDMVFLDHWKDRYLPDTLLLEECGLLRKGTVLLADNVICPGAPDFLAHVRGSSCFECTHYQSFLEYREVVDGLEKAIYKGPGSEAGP
Nicotinamide N-methyltransferase (Homo sapiens), sequence (P40261 whole entry, looked up): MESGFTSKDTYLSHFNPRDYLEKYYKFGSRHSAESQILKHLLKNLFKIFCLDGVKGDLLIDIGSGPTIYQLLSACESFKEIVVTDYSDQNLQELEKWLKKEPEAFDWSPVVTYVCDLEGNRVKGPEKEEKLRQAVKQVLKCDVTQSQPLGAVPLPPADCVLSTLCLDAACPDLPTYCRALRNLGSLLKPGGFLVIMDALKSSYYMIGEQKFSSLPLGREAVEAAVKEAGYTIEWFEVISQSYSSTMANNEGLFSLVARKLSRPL
Phenylethanolamine N-methyltransferase (Homo sapiens), sequence (P11086 whole entry, looked up): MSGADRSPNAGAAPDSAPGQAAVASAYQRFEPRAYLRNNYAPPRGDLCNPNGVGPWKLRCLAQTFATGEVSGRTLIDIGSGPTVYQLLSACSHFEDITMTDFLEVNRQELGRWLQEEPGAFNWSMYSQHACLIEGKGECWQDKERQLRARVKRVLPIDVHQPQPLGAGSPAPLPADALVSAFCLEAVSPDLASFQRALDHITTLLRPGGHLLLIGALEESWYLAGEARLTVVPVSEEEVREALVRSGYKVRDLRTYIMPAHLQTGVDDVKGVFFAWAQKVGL

Turning to `Cc1c(Cl)cccc1S(=O)(=O)Nc1nc(CC(=O)N2CCN(C)CC2)cs1`, the Potency entry in assay [1], in assay [2] and in assay [3] was “inactive” throughout.
In the case of `COC1CC(O[C@H]2CC[C@@]3(C)C(=CCC4C3C(O)[C@@H](O)[C@]3(C)[C@@H](C(C)=O)CC[C@]43O)C2)OC(C)C1OC1CC(OC)C(OC2OC(C)C(O)C(O)C2O)C(C)O1` (some centres not stated), the activity change, negative = cell killing in assay [1] is -4.48% [at 9.23 µM] (inactive). The Potency result in assay [2] and in assay [3] was “inactive” throughout.
Take `COc1cc(C)[nH]c(=O)c1CNC(=O)c1c(C)n([C@H](C)C2CCOCC2)c2ccccc12`: the Potency result in [1], in assay [2] and in assay [3] was “inactive” throughout.
Consider `CCOc1ccccc1-n1c(C(C)N2CCN(C(=O)COc3ccc(Cl)cc3)CC2)nc2ccccc2c1=O` (configuration not stated), for which the Potency in [1] was 365 nM (active) and 372 nM (active). Also, the Potency result in assay [2] and in assay [3] was “inactive” in each case.
With `C[C@@]12C[C@@H](c3ccoc3)OC(=O)C1CC[C@]1(C)[C@H]2[C@H]2C=C[C@]1(O)C(=O)O2` (some centres not stated), the Potency entry in assay [1], in assay [2] and in assay [3] was “inactive” in each case.
Consider `CCCN1CCO[C@H]2c3cc(O)ccc3OC[C@@H]21`, for which the Potency result in assay [1], in [2] and in assay [3] was “inactive” in each case.
For `COc1c(C(C)C)cc2c(c1O)[C@@]1(C(=O)O)CCCC(C)(C)C1CC2` (some centres not stated), the Potency entry in [1], in [2] and in [3] was “inactive” in each case.
With `COC1CC(OC2CCC3(C)C(=CCC4C3CCC3(C)C(C(C)OC5OC(COC6OC(CO)C(O)C(O)C6O)C(O)C(O)C5O)CCC43O)C2)OC(C)C1OC1OC(C)C(O)C(OC)C1O` (configuration not stated), the activity change, negative = cell killing in assay [1] was 0.676% [at 9.23 µM] (inactive). Further, the Potency entry in assay [2] and in assay [3] was “inactive” in each case.
For the molecule `CC(=O)O[C@H]1C[C@@H](OC(C)=O)C(C)(C)C2C[C@@H](O)[C@]3(C)C(CC[C@@]4(C)[C@H](C5=CC(=O)OC5O)C[C@H]5O[C@]543)[C@]21C` (some centres not stated), the Potency result in assay [1], in assay [2] and in assay [3] was “inactive” each time.
On to `CC(N)Cc1c[nH]c2ccccc12` (configuration not stated), for which the Potency result in assay [1], in [2] and in [3] was “inactive” throughout.
`COCC1OC(=O)c2coc3c2C1(C)C1=C(C3=O)C2CCC(=O)C2(C)CC1O` (configuration not stated): the Potency entry in assay [1], in assay [2] and in assay [3] was “inactive” in each case.
Turning to `O=c1[nH]cc(N(CCCl)CCCl)c(=O)[nH]1`, in assay [4], the Potency entry was “inactive”.
Still for that read-out and setting: the value for `O=C1CN=C(c2ccccc2)c2cc(Cl)ccc2N1CC1CC1` was 55.5 µM (active).
Regarding `CC(C)(C)c1cc(C=C(C#N)C#N)cc(C(C)(C)C)c1O`, the Potency in [5] was 0.29 µM (active).
For `CN1CCc2cccc(Cl)c2CC1`, the Potency result in assay [6], in assay [2] and in assay [3] was “inactive” each time.
Turning to `C[C@H](N)Cc1cccc(C(F)(F)F)c1`, the Potency result in [6], in [2] and in [3] was “inactive” in each case.
For `O=C1C=CC(=O)C=C1`, the Potency entry in [6], in [2] and in assay [3] was “inactive” in each case.
As for `CCCN(CCC)[C@@H]1CCc2cccc(O)c2C1`, the Potency entry in assay [6], in assay [2] and in assay [3] was “inactive” throughout.
With `CN1C2CCC1CC(OC(c1ccccc1)c1ccccc1N)C2` (configuration not stated), the Potency result in assay [6], in assay [2] and in assay [3] was “inactive” in each case.
`Cc1sc2ccccc2c1CC1=NCCN1`: the values for the activity in [7], in assay [9] and in assay [10] were 6.03%, -6.99% and -30.1%, respectively. Besides, the activity change, negative = inhibition in assay [8] was found to be 4.23%. Also, the Potency result in [2] and in assay [3] was “inactive” throughout.
For the molecule `Clc1cc(I)cc(Cl)c1NC1=NCCN1`, the Potency result in assay [6], in assay [2] and in [3] was “inactive” in each case.
In the case of `O=S1(=O)N(CCN2CC=C(c3c[nH]c4cc(F)ccc34)CC2)c2cccc3c2N1CCC3`, the Potency entry in [6], in assay [2] and in [3] was “inactive” each time.
For `OC1CCCCC1N1CCC(c2ccccc2)CC1` (configuration not stated), the Potency entry in assay [6], in assay [2] and in assay [3] was “inactive” in each case.
Take `CNC(C)C(O)c1ccc(O)cc1` (configuration not stated): the outcome in assay [11], in [12], in [13], in assay [14], in [15] and in [16] was “inactive” throughout.
For `c1ccc2c(N3CCNCC3)cccc2c1`, the Potency entry in assay [6], in assay [2] and in assay [3] was “inactive” each time.
Consider `CC(Cc1ccc(OCC(=O)O)cc1)NCC(O)c1cccc(Cl)c1` (configuration not stated), for which the Potency result in assay [6], in assay [2] and in assay [3] was “inactive” in each case.
Take `[Cl-].[Cl][Pt].[NH2-].[NH2-].c1ccncc1`: in assay [6], the Potency is 3.98 µM (active). Also, the Potency entry in assay [2] was “inactive”.
Take `NC(Cc1cc(O)c(O)cc1O)C(=O)O` (configuration not stated): the Potency in assay [6] is 3.98 µM (active). For the same molecule, the Potency result in assay [2] and in assay [3] was “inactive” in each case.
For the molecule `C[C@H](N)CN1CCc2ccc(Br)cc21`, the Potency result in assay [6], in [2] and in [3] was “inactive” each time.
As to `C[C@@H]1O[C@@H](O[C@H]2C[C@@H](O)[C@]3(CO)[C@@H]4C(CC[C@]3(O)C2)[C@@]2(O)CC[C@H]([C@@H]3COC(=O)C3)[C@@]2(C)C[C@H]4O)[C@H](O)[C@H](O)[C@H]1O` (some centres not stated), the Potency result in [6], in assay [2] and in [3] was “inactive” in each case.
In the case of `c1ccc2c(c1)[I+]c1ccccc1-2`, the Potency result in assay [6], in assay [2] and in assay [3] was “inactive” each time.
In the case of `O=c1c2ccccc2[se]n1-c1ccccc1`, in [5], the Potency was 18.3 µM (active).
For `Cc1[nH]c2ccc(O)cc2c1CCN`, the Potency entry in assay [6], in [2] and in assay [3] was “inactive” in each case.
Regarding `CCCN(CCC)C1Cc2cc(OC)c(OC)cc2C1`, the Potency entry in assay [6], in [2] and in assay [3] was “inactive” in each case.
Turning to `O=C1CC[C@@]2(O)C3Cc4ccc(O)c5c4C2(CCN3CC2CC2)[C@H]1O5` (some centres not stated), the Potency result in assay [6], in assay [2] and in assay [3] was “inactive” throughout.

The values are drawn from PubChem BioAssay (NCATS).
